This is part of a sample that, as a whole, favours compounds with a hit. Of some 83,000 tested, about 20% had one in any assay.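 Treatment: one concentration, 48 hours, 96-well format. Scoring: percent growth, with anything below 10 considered active.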 Unmarked numbers belong to inactive results. Activity calls are given as the source filed them.
Experiments:
Assay in all cases: NCI-60 one-dose screen, 48 h (100 = growth as untreated, 0 = no growth, -100 = all killed)
Settings in all cases: 10 µM unless noted
[1] = test system: T-47D breast
[2] = test system: BT-549 breast
[3] = test system: MDA-MB-435 melanoma
[4] = test system: SW-620 colon
[5] = test system: MCF7 breast
[6] = test system: HCT-116 colon
[7] = test system: HCC-2998 colon
[8] = test system: KM12 colon

| SMILES | growth [1] | growth [2] | growth [3] | growth [4] | growth [5] | growth [6] | growth [7] | growth [8] |
| --- | --- | --- | --- | --- | --- | --- | --- | --- |
| Oc1ccc2c(=S)cc(-c3ccc(Br)cc3)oc2c1O | 2.92% (active) | 44.6% | 23.3% | 5.25% (active) | -31.9% (active) | -22% (active) | 73.8% | 12.9% |
| COc1cc(C2CC(=O)Nc3c2c(C)nn3-c2nc3ccccc3[nH]2)cc(OC)c1OC (centres undefined) | 103% | 113% | 103% | 97.4% | 88.1% | 107% | 93.7% | 123% |
| COc1ccc2nc3cc(Cl)ccc3c(NCCNCC(O)CO)c2c1 (centres undefined) | 21.7% | 44.3% | 28.3% | 15.2% | 9.17% (active) | 9.6% (active) | 44.8% | 20.7% |
| COc1ccc(/C=C2\N=C3Sc4cc(Cl)ccc4C(=O)N3C2=O)cc1 | 92% | 114% | 102% | 97.1% | 94.7% | 104% | 118% | 104% |
| CCC(=O)OCc1cccc(OC)c1 | 95.3% | 103% | 97.7% | 108% | 105% | 95.1% | 101% | 108% |
| Cc1cc(N/N=C/c2nc(-c3ccc(Cl)cc3)oc2C)c2cc(Cl)ccc2n1 | 77% | 91.2% | -29.7% (active) | -69.3% (active) | -86.2% (active) | -47.1% (active) | 103% | 53.6% |
| O=C1C=CC(=O)N1c1ccc(Cc2ccc(N3C(=O)C=CC3=O)cc2)cc1 | 89.8% | 95.8% | 104% | 110% | 89.5% | 89% | 102% | 100% |
| COc1cc(OC)c(/C=C/c2cc[n+](C)c3ccccc23)c(OC)c1 | 9.89% (active) | 24% | 4.33% (active) | 19.8% | 5.4% (active) | 11.4% | 10% | -19.9% (active) |
| O=C(O)c1cn(C2CC2)c2cc(N3CCN(Cc4nc5c(cnn5-c5ccc([N+](=O)[O-])cc5)c(=O)[nH]4)CC3)c(F)cc2c1=O | 104% | 96.1% | 100% | 105% | 91.5% | 99.8% | 112% | 107% |
| CCN(CC)CCCNc1cc(OC)cc2nc3cc(Cl)ccc3nc12 | 29.8% | 2.46% (active) | -90.4% (active) | -36.9% (active) | -2.19% (active) | -91.8% (active) | 27.5% | -51.4% (active) |
| CC(=O)C1=C(O)C=C2Oc3c(C(=O)/C=C/c4ccccc4)c(O)c(C)c(O)c3[C@]2(C)C1=O | 47.1% | 49.6% | 46.3% | 49.9% | 44.1% | 30.9% | 32.6% | 33.6% |
| CNc1nc(C)c(-c2nc(Nc3cccc(S(N)(=O)=O)c3)ncc2F)s1 | -2.75% (active) | -17.1% (active) | 17.6% | 8% (active) | 1.33% (active) | 5.28% (active) | 2.96% (active) | 5.25% (active) |
| Nc1cc2ccncc2c2ccccc12 | 82.3% | 70.5% | 59.8% | 62.7% | 51.5% | 38.3% | 83% | 68.6% |
| COc1cc(C2C(C(=O)c3cccs3)=C(O)C(=O)N2CCN2CCOCC2)cc(OC)c1OC (centres undefined) | 104% | 107% | 99.5% | 97.2% | 95.1% | 101% | 101% | 98.3% |
| O=C1C[C@H](Sc2nc(-c3ccc(F)cc3)cc(C(F)(F)F)n2)[C@H]2CO[C@@H]1O2 | 62.3% | 111% | 102% | 67.5% | 46.4% | 75.6% | 105% | 101% |
| Cc1nn(-c2ccccc2)c2nc(C)n(-c3ccc(Br)cc3)c(=O)c12 | 23.4% | 50.7% | -5.13% (active) | 22.6% | 13.4% | 15.7% | 32.6% | 43.1% |
| O=C(NCc1cccc(C(F)(F)F)c1)[C@H](CCC(=O)N1CCN(C2CCCCC2)CC1)N1C(=O)[C@@H](N2C(=O)OC[C@@H]2c2ccccc2)[C@H]1/C(Cl)=C/c1ccccc1 | 61.3% | 60.1% | 52.1% | 74.9% | 29.6% | 34.3% | 31.9% | 34.5% |
| C=C(C[n+]1ccccc1)[C@@H]1CC[C@]2(C(=O)OC)CC[C@]3(C)[C@H](CC[C@@H]4[C@@]5(C)CC[C@H](O)C(C)(C)[C@@H]5CC[C@]43C)[C@@H]12 | 82.5% | 99% | 91.8% | 91.6% | 97.7% | 97% | 104% | 103% |
| CC#Cc1nc2ccccc2c(=O)[nH]1 | 67.3% | 20.4% | 25.6% | 40.8% | 23.5% | 41.1% | 13.7% | 41.1% |
| CCOC(=O)c1c2c(n3ccc(NC(=O)CCN(CC)CC)cc13)C(=O)c1ncccc1C2=O | 55.9% | 75.9% | 32.7% | 49.3% | -8.59% (active) | 49.3% | 83.1% | 63.5% |
| COc1cc(C(=O)/C=C/c2c(C)n([O-])c3ccc(C)cc3[n+]2=O)cc(OC)c1OC | 17.6% | 76.7% | 60.1% | 0.477% (active) | 29.4% | 15% | 104% | 34.8% |
| O=C(C[C@@H](C(=O)NCc1cccc(C(F)(F)F)c1)N1C(=O)[C@@H](N2C(=O)OC[C@@H]2c2ccccc2)[C@H]1/C=C/c1ccccc1)NC1CCN(Cc2ccccc2)CC1 | 50.8% | 74.2% | 66.8% | 59.8% | 7.27% (active) | 30.4% | 59.9% | 59.4% |
| Cc1nc2sc(C(=O)Nc3cccc4c3OCCO4)c(N)c2cc1C(C)O (centres undefined) | -13.2% (active) | 56.1% | -39.2% (active) | 22.4% | 11.2% | 31.3% | 66.5% | 20.7% |
| CC[C@H](Nc1nc(N)nc(C)c1C#N)c1nc2cccc(NCc3ccc(C(=O)NO)cc3)c2c(=O)n1-c1ccccc1 | -8.21% (active) | 20.9% | -1.57% (active) | -16.4% (active) | 5.7% (active) | -50.5% (active) | 28.3% | 0.659% (active) |
| COc1ccc(/C=C2\CN(C(=O)CCN3CCC(=NO)CC3)C/C(=C\c3ccc(OC)cc3)C2=O)cc1 | 23.3% | 15.2% | -61.4% (active) | -39.3% (active) | -0.32% (active) | -31.8% (active) | -89.5% (active) | -59.6% (active) |
| COc1cccc(/C=C\C(=O)c2ccccc2)c1 | 56.5% | 97.4% | 72.9% | 15% | 11.5% | 16.2% | 104% | 8.52% (active) |
| O=C1Nc2ccccc2/C1=C/C(=N/c1nnc(-c2ccc(Cl)cc2)s1)c1ccccc1 | 65.9% | 31.9% | 41.7% | -52.6% (active) | 28.5% | -58.5% (active) | 99.8% | 66.4% |
| O=c1ccc2cc3ccccc3cc2[nH]1 | 96.9% | 108% | 92.3% | 97.4% | 96.6% | 99.2% | 83.3% | 101% |
